The full data set covers some 7,900 targets. This sample favours those with a hit. About 0.6% of all pairs of compound and target were hits. Unmarked numbers belong to inactive results.
How the values were obtained:
Assay in all cases: log2 fold change, soluble protein after heating vs DMSO (PISA); higher = thermal stabilisation; K562 cells, 10 uM, 30 min; active = over 0.2 and 3.5 SD of the protein, either way, in both replicates (recomputed)
[1] = compound: CC1=C(C=C(C=C1)NC(=O)C2=CC(=CC=C2)C(C)(C)C#N)NC3=CC4=C(C=C3)N=CN(C4=O)C
Procedure, shortened: (§1)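 K562 cells at 2×10^6 cells/mL were given 10 μM compound for 30 min. Aliquots then went through 3 min of heating across 48°C-58°C, were pooled, and were extracted in PBS with 0.5% NP-40 at 4°C, and the supernatant after 21,000xg for 90 min was quantified by TMTpro 16plex LC-MS/MS with channel sums equalised. Thermal stability relative to control samples, from duplicates, is given as log2 fold change.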

[2] = compound: CC1=C(C=C(C=C1)NC(=O)C2=CC(=CC=C2)N(C)C)NC(=O)C3=CC=C(C=C3)O
Procedure, shortened: as §1

[3] = compound: CC1=CC=C(C=C1)SC2=C3C=C(SC3=CN=C2)C(=O)N
Procedure, shortened: as §1

[4] = compound: CC1=NC(=CC=C1)C2=C(N=C(N2)C(C)(C)C)C3=CC4=NC=CN=C4C=C3
Procedure, shortened: as §1

[5] = compound: CCCCN(Cc1ccc(C(=O)NO)cc1)C(=O)Nc1ccccc1 [Nexturastat A]
Procedure, shortened: as §1

[6] = compound: CCCS(=O)(=O)Nc1ccc(F)c(C(=O)c2c[nH]c3ncc(-c4ccc(Cl)cc4)cc23)c1F [vemurafenib]
Procedure, shortened: as §1

[7] = compound: CCCS(=O)(=O)Nc1ccc(F)c(C(=O)c2c[nH]c3ncc(Cl)cc23)c1F
Procedure, shortened: as §1

[8] = compound: CCCc1cc(C)[nH]c(=O)c1CNC(=O)c1cc(-c2ccnc(N3CCN(C)CC3)c2)cc2c1cnn2C(C)C
Procedure, shortened: as §1

[9] = compound: CCN(CC)Cc1ccc2cc(COC(=O)Nc3ccc(C(=O)NO)cc3)ccc2c1 [givinostat]
Procedure, shortened: as §1

[10] = compound: CCN(CCCOc1ccc2c(Nc3cc(CC(=O)Nc4cccc(F)c4)[nH]n3)ncnc2c1)CCOP(=O)(O)O [barasertib]
Procedure, shortened: as §1

[11] = compound: CC[C@@H]1C(=O)N(C)c2cnc(Nc3ccc(C(=O)NC4CCN(C)CC4)cc3OC)nc2N1C1CCCC1
Procedure, shortened: as §1

[12] = compound: CC[C@@H]1C(=O)N(C)c2cnc(Nc3ccc(C(=O)N[C@H]4CC[C@H](N5CCN(CC6CC6)CC5)CC4)cc3OC)nc2N1C(C)C [volasertib]
Procedure, shortened: as §1

[13] = compound: CC[C@H](C)N1C=C(C2=C(C=C(C=C21)C3=CN=C(C=C3)N4CCNCC4)C(=O)NCC5=C(C=C(NC5=O)C)C)C
Procedure, shortened: as §1

[14] = compound: CC[C@H](C)[C@@H](C(=O)N[C@@H]([C@@H](C)O)C(=O)N[C@@H](CC(C)C)C(=O)[C@]1(CO1)C)NC(=O)[C@H]([C@@H](C)CC)N(C)C(=O)C [epoxomicin]
Procedure, shortened: as §1

[15] = compound: CCn1c(C(=O)N(C2CC2)C2CC2)cc2c3c(ncn3C)c(Nc3cc(C)n(C)n3)nc21
Procedure, shortened: as §1

[16] = compound: CCn1cc(-c2ccnc3[nH]c(-c4cccc(CN(C)C)c4)cc23)c(-c2ccc(NC(=O)N(C)C)cc2)n1
Procedure, shortened: as §1

[17] = compound: CN(C)CC(=O)Nc1ccc2[nH]c(=O)c3ccccc3c2c1
Procedure, shortened: as §1

[18] = compound: CN(CCOC1=CC=C(C=C1)C[C@H]2C(=O)NC(=O)S2)C3=CC=CC=N3 (racemic) [rosiglitazone]
Procedure, shortened: as §1

[19] = compound: CN1C2=C(C3=C1C(=O)N(N=C3)CC4=CC(=CC=C4)N)SC(=C2)S(=O)C
Procedure, shortened: as §1

[20] = compound: CN1CCC(CNc2ccc3ncc(-c4cccc(OC(F)(F)F)c4)n3n2)CC1
Procedure, shortened: as §1

Sequence of UniProt P55196 (P55196 whole entry, looked up): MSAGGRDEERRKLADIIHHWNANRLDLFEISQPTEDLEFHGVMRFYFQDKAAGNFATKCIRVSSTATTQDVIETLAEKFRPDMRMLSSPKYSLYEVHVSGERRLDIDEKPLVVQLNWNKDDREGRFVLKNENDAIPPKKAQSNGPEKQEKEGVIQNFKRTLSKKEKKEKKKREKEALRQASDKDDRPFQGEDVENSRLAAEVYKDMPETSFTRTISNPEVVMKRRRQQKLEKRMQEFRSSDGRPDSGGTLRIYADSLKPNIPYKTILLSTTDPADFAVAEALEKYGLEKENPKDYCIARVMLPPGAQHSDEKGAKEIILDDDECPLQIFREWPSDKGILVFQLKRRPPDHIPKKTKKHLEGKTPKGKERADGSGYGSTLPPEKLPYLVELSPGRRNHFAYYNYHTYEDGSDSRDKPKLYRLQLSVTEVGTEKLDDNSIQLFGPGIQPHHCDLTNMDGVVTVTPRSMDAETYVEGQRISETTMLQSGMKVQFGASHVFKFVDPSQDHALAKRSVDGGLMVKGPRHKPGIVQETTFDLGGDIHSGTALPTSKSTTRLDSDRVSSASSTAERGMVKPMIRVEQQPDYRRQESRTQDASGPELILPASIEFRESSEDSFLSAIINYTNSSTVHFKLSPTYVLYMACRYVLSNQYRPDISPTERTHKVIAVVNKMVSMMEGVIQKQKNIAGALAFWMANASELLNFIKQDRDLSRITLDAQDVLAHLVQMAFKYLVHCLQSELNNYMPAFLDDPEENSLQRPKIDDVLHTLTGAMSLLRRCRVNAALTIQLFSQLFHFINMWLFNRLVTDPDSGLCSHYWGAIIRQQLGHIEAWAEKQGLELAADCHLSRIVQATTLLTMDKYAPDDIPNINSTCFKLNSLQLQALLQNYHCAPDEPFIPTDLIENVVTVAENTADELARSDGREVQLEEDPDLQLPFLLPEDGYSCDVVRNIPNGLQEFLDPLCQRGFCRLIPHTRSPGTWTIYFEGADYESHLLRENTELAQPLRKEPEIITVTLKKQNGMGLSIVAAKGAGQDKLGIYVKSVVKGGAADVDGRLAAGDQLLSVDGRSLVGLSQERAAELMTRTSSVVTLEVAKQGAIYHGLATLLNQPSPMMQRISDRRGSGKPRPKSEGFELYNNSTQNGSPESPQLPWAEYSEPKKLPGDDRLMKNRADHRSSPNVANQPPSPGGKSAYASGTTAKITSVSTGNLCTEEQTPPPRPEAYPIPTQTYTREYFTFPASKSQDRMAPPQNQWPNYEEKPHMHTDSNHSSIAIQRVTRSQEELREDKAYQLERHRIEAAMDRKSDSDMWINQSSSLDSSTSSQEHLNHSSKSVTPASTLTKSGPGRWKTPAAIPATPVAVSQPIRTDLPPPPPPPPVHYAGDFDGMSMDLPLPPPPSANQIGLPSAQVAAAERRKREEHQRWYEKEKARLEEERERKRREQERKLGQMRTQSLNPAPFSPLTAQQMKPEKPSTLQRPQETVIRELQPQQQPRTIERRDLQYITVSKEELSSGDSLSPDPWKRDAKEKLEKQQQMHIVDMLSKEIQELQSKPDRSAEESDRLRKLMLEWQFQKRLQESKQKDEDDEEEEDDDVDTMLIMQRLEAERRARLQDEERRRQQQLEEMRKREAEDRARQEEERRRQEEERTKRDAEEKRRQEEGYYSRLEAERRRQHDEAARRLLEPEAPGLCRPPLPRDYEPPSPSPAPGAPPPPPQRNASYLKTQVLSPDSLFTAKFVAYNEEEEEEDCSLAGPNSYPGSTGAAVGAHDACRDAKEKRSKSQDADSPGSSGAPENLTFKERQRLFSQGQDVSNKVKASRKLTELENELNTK
Sequence of UniProt Q10589 (Q10589 whole entry, looked up): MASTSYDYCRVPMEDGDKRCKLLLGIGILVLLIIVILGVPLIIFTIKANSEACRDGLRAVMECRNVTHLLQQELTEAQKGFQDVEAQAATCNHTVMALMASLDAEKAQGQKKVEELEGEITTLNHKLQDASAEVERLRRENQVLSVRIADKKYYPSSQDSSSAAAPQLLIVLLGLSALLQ
Sequence of UniProt O95433 (O95433 whole entry, looked up): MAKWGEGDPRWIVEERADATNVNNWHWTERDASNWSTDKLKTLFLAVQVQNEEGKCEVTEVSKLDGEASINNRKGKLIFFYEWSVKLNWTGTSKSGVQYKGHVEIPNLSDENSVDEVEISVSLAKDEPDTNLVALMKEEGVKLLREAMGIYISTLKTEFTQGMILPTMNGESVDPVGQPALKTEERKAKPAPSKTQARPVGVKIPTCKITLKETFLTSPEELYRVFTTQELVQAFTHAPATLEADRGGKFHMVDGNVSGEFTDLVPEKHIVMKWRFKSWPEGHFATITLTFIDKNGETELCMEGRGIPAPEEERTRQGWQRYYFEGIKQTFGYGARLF
Sequence of UniProt Q8N6T3 (Q8N6T3 whole entry, looked up): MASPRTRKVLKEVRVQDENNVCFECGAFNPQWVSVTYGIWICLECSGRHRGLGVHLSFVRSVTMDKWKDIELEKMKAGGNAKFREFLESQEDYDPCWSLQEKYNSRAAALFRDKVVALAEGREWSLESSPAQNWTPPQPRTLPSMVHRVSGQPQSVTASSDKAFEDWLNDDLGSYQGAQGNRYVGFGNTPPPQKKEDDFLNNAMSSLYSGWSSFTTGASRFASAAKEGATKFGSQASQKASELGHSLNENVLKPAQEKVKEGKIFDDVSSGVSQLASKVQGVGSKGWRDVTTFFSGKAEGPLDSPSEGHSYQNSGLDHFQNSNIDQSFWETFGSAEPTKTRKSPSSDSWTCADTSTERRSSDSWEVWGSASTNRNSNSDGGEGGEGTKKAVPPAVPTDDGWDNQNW
Sequence of UniProt P53680 (P53680 whole entry, looked up): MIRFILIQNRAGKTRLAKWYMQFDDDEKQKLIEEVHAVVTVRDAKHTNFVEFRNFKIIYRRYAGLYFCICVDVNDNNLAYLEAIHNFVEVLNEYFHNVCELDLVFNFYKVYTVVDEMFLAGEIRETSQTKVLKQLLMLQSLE
Sequence of UniProt P15291 (P15291 whole entry, looked up): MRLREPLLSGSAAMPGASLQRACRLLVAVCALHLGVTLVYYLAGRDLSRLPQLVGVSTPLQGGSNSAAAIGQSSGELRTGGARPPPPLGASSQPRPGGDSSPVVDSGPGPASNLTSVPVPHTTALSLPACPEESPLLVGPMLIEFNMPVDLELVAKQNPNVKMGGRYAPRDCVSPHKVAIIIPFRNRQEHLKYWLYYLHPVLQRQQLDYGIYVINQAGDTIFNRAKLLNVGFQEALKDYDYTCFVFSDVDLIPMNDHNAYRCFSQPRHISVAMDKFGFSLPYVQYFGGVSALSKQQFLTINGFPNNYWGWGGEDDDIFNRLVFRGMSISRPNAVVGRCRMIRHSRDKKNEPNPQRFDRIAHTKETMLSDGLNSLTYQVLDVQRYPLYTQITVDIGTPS
Sequence of UniProt P55263 (P55263 whole entry, looked up): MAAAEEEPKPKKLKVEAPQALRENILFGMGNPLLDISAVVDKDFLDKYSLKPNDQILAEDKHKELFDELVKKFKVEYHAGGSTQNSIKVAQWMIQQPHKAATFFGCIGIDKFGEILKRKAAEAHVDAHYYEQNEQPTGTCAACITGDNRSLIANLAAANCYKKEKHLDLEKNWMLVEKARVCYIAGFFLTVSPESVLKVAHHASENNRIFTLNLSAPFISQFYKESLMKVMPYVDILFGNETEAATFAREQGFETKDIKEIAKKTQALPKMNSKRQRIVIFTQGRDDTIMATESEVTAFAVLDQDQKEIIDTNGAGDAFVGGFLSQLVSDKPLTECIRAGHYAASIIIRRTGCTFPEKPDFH
Sequence of UniProt Q92685 (Q92685 whole entry, looked up): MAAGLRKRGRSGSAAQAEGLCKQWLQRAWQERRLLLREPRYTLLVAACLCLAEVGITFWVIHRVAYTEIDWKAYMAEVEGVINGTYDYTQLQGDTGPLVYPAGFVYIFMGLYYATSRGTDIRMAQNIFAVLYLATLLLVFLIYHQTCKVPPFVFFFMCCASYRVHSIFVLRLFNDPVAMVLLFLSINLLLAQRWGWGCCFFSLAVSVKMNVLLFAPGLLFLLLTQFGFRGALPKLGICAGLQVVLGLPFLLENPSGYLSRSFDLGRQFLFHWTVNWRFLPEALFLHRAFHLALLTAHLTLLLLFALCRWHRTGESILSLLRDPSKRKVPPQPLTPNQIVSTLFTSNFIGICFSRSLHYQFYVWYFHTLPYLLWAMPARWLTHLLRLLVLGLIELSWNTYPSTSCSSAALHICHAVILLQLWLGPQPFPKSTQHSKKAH
Sequence of UniProt Q9ULC5 (Q9ULC5 whole entry, looked up): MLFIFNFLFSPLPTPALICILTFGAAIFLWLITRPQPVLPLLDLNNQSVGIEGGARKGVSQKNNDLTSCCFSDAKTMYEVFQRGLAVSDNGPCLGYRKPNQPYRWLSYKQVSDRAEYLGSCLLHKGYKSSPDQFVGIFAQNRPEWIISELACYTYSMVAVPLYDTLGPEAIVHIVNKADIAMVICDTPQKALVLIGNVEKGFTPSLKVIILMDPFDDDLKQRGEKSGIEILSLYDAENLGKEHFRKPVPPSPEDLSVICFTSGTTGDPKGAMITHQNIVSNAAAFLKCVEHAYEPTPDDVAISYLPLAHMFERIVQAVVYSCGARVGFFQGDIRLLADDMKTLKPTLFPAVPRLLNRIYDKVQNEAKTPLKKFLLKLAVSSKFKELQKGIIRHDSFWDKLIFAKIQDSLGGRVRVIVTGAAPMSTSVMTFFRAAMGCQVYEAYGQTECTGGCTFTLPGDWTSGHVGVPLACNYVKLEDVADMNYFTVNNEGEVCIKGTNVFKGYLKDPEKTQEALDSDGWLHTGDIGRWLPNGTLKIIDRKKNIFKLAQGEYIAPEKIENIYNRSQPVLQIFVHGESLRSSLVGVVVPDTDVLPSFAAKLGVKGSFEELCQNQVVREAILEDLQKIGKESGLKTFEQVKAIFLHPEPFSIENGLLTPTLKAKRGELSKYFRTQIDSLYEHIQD
Sequence of UniProt P24666 (P24666 whole entry, looked up): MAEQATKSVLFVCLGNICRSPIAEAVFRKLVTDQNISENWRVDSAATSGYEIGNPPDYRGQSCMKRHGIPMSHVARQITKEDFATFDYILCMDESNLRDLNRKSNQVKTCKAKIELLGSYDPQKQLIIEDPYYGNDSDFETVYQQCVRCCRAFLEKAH

Target | log2 fold change [1] | log2 fold change [2] | log2 fold change [3] | log2 fold change [4] | log2 fold change [5] | log2 fold change [6] | log2 fold change [7] | log2 fold change [8] | log2 fold change [9] | log2 fold change [10] | log2 fold change [11] | log2 fold change [12] | log2 fold change [13] | log2 fold change [14] | log2 fold change [15] | log2 fold change [16] | log2 fold change [17] | log2 fold change [18] | log2 fold change [19] | log2 fold change [20]
AFDN isoform 5 (UniProt P55196) | -0.031 | -0.049 | 0 | 0.087 | -0.033 | 0.021 | 0.023 | 0.007 | 0.062 | 0.015 | -0.072 | -0.254 (active) | 0.05 | 0.047 | -0.047 | -0.099 | 0.008 | 0.044 | -0.003 | -0.353 (active)
ARFIP1 (UniProt P53367) | -0.031 | 0.042 | 0.022 | -0.006 | -0.081 | -0.026 | 0.084 | 0.045 | 0.058 | 0.046 | -0.008 | -0.184 | 0.113 | -0.003 | -0.101 | 0.083 | -0.011 | 0.856 | -0.053 | -0.421
AHSA1 (UniProt O95433) | -0.014 | 0.006 | 0 | 0.062 | -0.019 | 0.029 | 0.036 | -0.024 | -0.015 | 0.027 | -0.085 | -0.228 (active) | 0.038 | 0.023 | 0 | -0.052 | 0 | 0.027 | -0.06 | 0.038
ATP1B3 (UniProt P54709) | 0 | -0.015 | -0.02 | 0.046 | -0.065 | 0.005 | -0.036 | -0.018 | -0.055 | -0.021 | 0.06 | 0.094 | -0.022 | -0.033 | 0.04 | -0.028 | 0.012 | -0.011 | -0.063 | 0.168
ACSL5 isoform 3 (UniProt Q9ULC5) | 0.106 | 0.061 | -0.025 | 0.088 | -0.009 | 0.001 | 0.083 | -0.019 | -0.023 | 0.013 | -0.013 | -0.088 | 0.029 | 0.005 | 0.03 | -0.068 | -0.084 | -0.009 | -0.216 | -0.361 (active)
ANAPC2 (UniProt Q9UJX6) | 0.031 | -0.015 | -0.001 | 0.069 | -0.045 | 0.027 | 0.047 | -0.049 | 0.042 | 0.022 | -0.071 | -0.338 (active) | 0.023 | -0.031 | -0.027 | -0.018 | 0.004 | 0.191 | 0.03 | -0.001
BAIAP2 isoform 4 (UniProt Q9UQB8) | 0.034 |  |  |  |  |  |  |  |  |  |  |  |  |  |  |  |  |  |  | 
AHCYL1 (UniProt O43865) | -0.103 | 0.003 | -0.061 | 0.011 | 0.014 | -0.029 | -0.015 | -0.039 | -0.026 | -0.036 | 0.021 | 0.036 | -0.099 | -0.007 | -0.027 | -0.097 | 0.018 | 0.018 | -0.115 | -0.063
ADK (UniProt P55263) | 0.03 | -0.027 | 0 | -0.011 | -0.04 | -0.013 | -0.046 | 0.106 | -0.076 | -0.026 | 0.338 | 0.359 | -0.095 | -0.011 | 0.097 | -0.026 | -0.018 | -0.017 | -0.085 | 0.184
ALG3 (UniProt Q92685) | 0.108 | 0.002 | 0.113 | 0.376 (active) | 0.008 | -0.076 | 0.123 | -0.079 | -0.09 | 0 | 0.005 | -0.164 | 0.02 | 0.039 | -0.022 | -0.037 | -0.002 | 0.049 | -0.028 | 0.033
BST2 (UniProt Q10589) | 0.059 | 0.014 | -0.003 | -0.011 | 0.023 | 0 | -0.029 | -0.095 | 0.053 | -0.097 | 0.091 | 0.206 | -0.062 | -0.025 | -0.003 | 0.045 | -0.008 | -0.055 | 0 | 0.223 (active)
AP2S1 (UniProt P53680) | 0.009 | -0.028 | -0.036 | 0.037 | -0.038 | 0.002 | 0.03 | 0.007 | -0.015 | -0.034 | 0.035 | 0.018 | -0.024 | -0.022 | 0.023 | -0.008 | -0.071 | 0.02 | -0.005 | 0.037
ACP1 isoform 2 (UniProt P24666) | 0.008 | -0.013 | 0.025 | -0.008 | 0.08 | 0.031 | 0.026 | 0.043 | 0.058 | 0.074 | 0.034 | 0.055 | 0.063 | 0.012 | -0.1 | -0.083 | 0.05 | 0.027 | 0.014 | -0.07
B4GALT1 (UniProt P15291) | -0.009 | -0.027 | 0.002 | -0.05 | -0.022 | 0.035 | 0.012 | -0.044 | -0.113 | -0.01 | -0.324 (active) | -0.571 (active) | 0.033 | 0.051 | 0.041 | -0.048 | -0.03 | 0.072 | -0.081 | -0.28 (active)
ATP23 (UniProt Q9Y6H3) | 0.027 | -0.013 | 0.122 | 0.058 | -0.172 | 0.021 | -0.039 | -0.031 | -0.012 | -0.049 | -0.007 | 0.004 | -0.078 | 0.016 | 0.059 | 0.055 | -0.045 | -0.011 | -0.087 | -0.478 (active)
ALDH9A1 isoform 3 (UniProt P49189) | 0.01 | 0.012 | 0.03 | 0.01 | -0.049 | 0.006 | 0.006 | -0.019 | -0.005 | 0.01 | 0 | -0.003 | -0.048 | 0.011 | 0.003 | -0.025 | -0.01 | -0.004 | -0.065 | -0.027
ARFGAP1 (UniProt Q8N6T3) | -0.053 | -0.168 | 0.107 | 0.034 | 0.038 | 0.085 | 0.124 | 0.016 | 0.029 | 0.1 | -0.182 | -0.545 (active) | 0.056 | 0.026 | -0.042 | 0.008 | 0.036 | -0.003 | -0.016 | 0.068
